This passage reports Potency results from PubChem BioAssay (NCATS).

Each structure is given as a SMILES string. Inconclusive results are not listed. A call without a number means that no potency is given here. The source made the active and inactive calls. Calls come from the whole dose curve; as a rule, active = well fitted cell-killing curve with a large enough effect; inconclusive = small, poorly fitted or top-dose-only effect; inactive = no such curve, though single readings can be large or run the other way.
Potency is the fitted concentration of half-maximal effect.

This assay is described as follows: qHTS of pediatric cancer cell lines to identify multiple opportunities for drug repurposing: Primary screen for SK-N-SH cells (AID 1347098). Note: nearly all actives have a fitted effect of over 65% in size. Conditions: SK-N-SH viability, CellTiter-Glo luminescence, 48 h; series mostly up to 57 µM. An excerpt: Drug repurposing or repositioning has been offered as a strategy for drug development in oncology programs. This approach has special potential for childhood cancers and other rare or orphan diseases, where the expected return on new drug development has been a disincentive to pharmaceuticals.
In this project we exploit the poly-pharmacology of drugs to discover new indications via phenotypic screening of a panel of 19 well-characterized cell lines derived from solid tumors seen in children and adolescents. The goal is to identify approved drugs with previously unrecognized anticancer properties that has the potential to reveal new mechanisms and biological processes involved in carcinogenesis or drug resistance. We employed a titration-based paradigm (quantitative high-throughput screening or qHTS), where all compounds were tested at multiple concentrations for their effect on cell viability. Concentration-response curves (CRCs) were derived directly from the primary screen, and both potency and efficacy values were used to identify compounds with robust bioactivity profiles. We screened the NIH Chemical Genomics Center (NCGC) Pharmaceutical Collection (NPC) and Mechanism Interrogation Plate (MIPE) small molecule collections of approved and investigational compounds against these cell lines; and measured metabolically active cells after 48 hours of compound treatment as a proxy for cell viability.
Assay Submitter: Nathalia J. Martinez, National Center for Advancing Translational Sciences, National Institutes of Health, Rockville, MD, USA; email: natalia.martinez@nih.gov
[1] Shen, M et al. Quantitative high-throughput phenotypic screening of pediatric cancer cell lines identifies multiple opportunities for drug repurposing. Oncotarget 2017 Dec 19;9(4):4758-4772. PMID 29435139.
The cells were obtained from University of North Carolina (UNC), Pediatric Preclinical Testing Program (PPT), and Coriell Institute (CI).
qHTS cell viability assay:
Cells were assayed in growth media at a density of 500-1,000 cells/well. Five microliters of cells were dispensed into 1,536-well, white, solid-bottom, TC-treated plates (Greiner Bio One) using a multidrop dispenser and incubated at 37 degrees C, 5% CO2, under a humidified atmosphere for 5 hours. Twenty-three nanoliters of compounds and controls (neutral control DMSO or positive control bortezomib at final concentration of 2.3 µM) were subsequently transferred by Kalypsys pintool. For primary screens, the MIPE collection was tested at 11-point dilutions (final concentrations range from 0.78 nM to 46 µM) and the NPC collection at 8-point dilutions (final concentrations range from 0.59 nM to 46 µM). Compounds tested in follow-up screens were assayed at 11-point dilutions. Cells were incubated for 48 hours, followed by addition of 3 µL of CellTiter-Glo (Promega). After a 15 min incubation at room temperature, samples were analyzed for luminescence intensity using a ViewLux High-throughput CCD imager equipped with clear filters.
Background: qHTS replaces the single test concentration by a dilution series.
With `COc1cc2nc(Cl)nc(N)c2cc1OC`, the Potency result is “inactive”.
Consider `CC(C)(C)NCC(O)COc1ccccc1OCC1CCCO1` (stereo not given), for which the Potency entry is “inactive”.
Consider `CN(C)CCN(Cc1ccsc1)c1ccccn1`, for which the Potency entry was “inactive”.
As to `CC(C)OP(=O)(CP(=O)(OC(C)C)OC(C)C)OC(C)C`, the Potency result was “inactive”.
In the case of `CN1C(=O)c2ccccc2C1=O`, the Potency entry is “inactive”.
As for `CC(=O)OCC(=O)Nc1cc(C#N)cc(NC(=O)COC(C)=O)c1Cl`, the Potency result was “inactive”.
In the case of `O=C(O)Cc1ccccc1Oc1ccc(Cl)cc1Cl` it was “inactive”.
On to `CCCCOCCOC(=O)c1cccnc1`, for which the Potency result is “inactive”.
For `Cc1ccc(C(C)OC(=O)C2(C)CCC(C(=O)O)C2(C)C)cc1` (stereo not given), the Potency result was “inactive”.
For `COC(=O)c1c(Cl)c(Cl)c(C(=O)OC)c(Cl)c1Cl` the value was “inactive”; for `CN1CCC(Nc2ncc3ncnc(Nc4ccc(F)c(Cl)c4)c3n2)CC1`, 17.2 µM (active); for `CCOC(=O)c1ccc(O)c(O)c1`, “inactive”.
For the compound `Cc1ccc2ccc(Cl)cc2n1`, the Potency result was “inactive”.
Turning to `O=C(O)C(=O)Nc1cccc(-c2nn[nH]n2)c1`, the Potency result was “inactive”.
Regarding `O=C(CCC1CCN(Cc2ccccc2)CC1)c1ccc2c(c1)NCCCC2`, the Potency is 30.7 µM (active).
As to `C[C@H]1C[C@@H]2[C@H]([C@@H](O)C[C@@]3(C)[C@H]2CC[C@]3(O)C(=O)CO)[C@@]2(C)C=CC(=O)C=C12`, the Potency entry is “inactive”.
Consider `O=C(O)CNC(=O)CNC(=O)CNC(=O)CSC(=O)c1ccccc1`, for which the Potency entry is “inactive”.
Take `OC1(c2ccccc2)CCNCC1`: the Potency entry was “inactive”.
For `CCN(CC)CCOc1ccc(/C(=C(\Cl)c2ccccc2)c2ccccc2)cc1`, the Potency was 30.7 µM (active).
For `Cc1cc(O)c2c(O)c3c(O)cccc3cc2c1` the value was “inactive”.
For the compound `N#CC1(c2ccc(F)cc2)CCC(=O)CC1`, the Potency result was “inactive”.
Turning to `CC(NCCC(c1ccccc1)c1ccccc1)c1ccccc1` (stereo not given), the Potency is 27.3 µM (active).
For `Nc1ccc(C(=O)N2CC3CC(CN(Cc4ccccc4)C3)C2)cc1`, the Potency result is “inactive”.
For `O=C1CC2(CCCC2)CC(=O)N1CCNCC1COc2ccccc2O1` (stereo not given) the value was “inactive”.
Turning to `C1=CC2C3C=CC(C3)C2C1` (stereo not given), the Potency entry is “inactive”.
As to `C#CC(C)(CC)OC(=O)c1ccccc1C(=O)O` (stereo not given), the Potency entry was “inactive”.
Consider `CC(C)(C)CC(=O)OCC(=O)[C@@]1(O)CC[C@H]2[C@@H]3CCC4=CC(=O)C=C[C@]4(C)[C@H]3[C@@H](O)C[C@@]21C`, for which the Potency entry was “inactive”.
Consider `COC(=O)[C@H]1[C@H]2C[C@@H]3c4[nH]c5cc(OC)ccc5c4CCN3C[C@H]2C[C@@H](OC(=O)/C=C/c2ccc(O)c(OC)c2)[C@@H]1OC`, for which the Potency was 21.7 µM (active).
With `C=CCNc1nc(NCC=C)nc(N2CCN(C(c3ccc(F)cc3)c3ccc(F)cc3)CC2)n1`, the Potency result was “inactive”.
For the compound `CCN(CC)C(=O)C1CN2CCc3cc(OC)c(OC)cc3C2CC1OC(C)=O` (stereo not given), the Potency result was “inactive”.
For `COC(=O)c1cc(Cl)ccc1OC`, the Potency entry was “inactive”.
Regarding `O=C(O)c1ccc(OCCN2CCCCC2)cc1`, the Potency entry is “inactive”.
On to `CCCCCCCC(=O)[O-].CCCCCCCC(=O)[O-].[Zn+2]`, for which the Potency entry is “inactive”.
For `Nc1nc2ccccc2n1Cc1ccc(F)cc1`, the Potency result is “inactive”.
In the case of `CO/N=C(\C(=O)O)c1csc(NC(=O)CCl)n1` it was “inactive”.
`CC(C)=CCC/C(C)=C/CC/C(C)=C/CCC(=O)OC/C=C(\C)CCC=C(C)C`: the Potency entry was “inactive”.
For the compound `CN(C)CCN1CCN(c2cccc(Cl)c2)C1=O`, the Potency entry is “inactive”.
In the case of `Nc1c2ccccc2nc2ccccc12` it was 9.7 µM (active); in that of `O=C(O)/C=C(\CC(=O)O)C(=O)O`, “inactive”; in that of `COc1cc2c(cc1OC)CN(C(=O)[C@H](C)N[C@@H](CCc1ccccc1)C(=O)O)[C@H](C(=O)O)C2`, “inactive”.
